Screening results as filed in PubChem BioAssay.
In the library only some 11% were active in any assay of this set; here they are far more common.
NIH3T3 tox = NIH 3T3 cell cytotoxicity. NIH 3T3 viability, CellTiter-Glo ATP luminescence, 48-72 h. Potency, µM (highest dose often 96.7 µM), for inactives: top-dose activity change, negative = cytotoxicity, hits mostly inhibitors. 4.3% of 94,000 active; also: nearly all actives have a fitted effect of over 55% in size
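Cells were seeded at 400 per well, treated with pin-transferred compound, and kept 48 or 72 hr at 37 °C before CellTiter-Glo addition and luminescence imaging of cellular ATP.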
HEK293 tox = kills HEK 293 cells; AID 1345083; 6.6% of 94,000 active; HEK 293 viability, ATP luminescence (CellTiter-Glo), 48-72 h; Potency, µM (titrated, usually from 115 µM), for the others: top-dose activity change, negative = cytotoxicity, most hits filed as inhibitors; also: nearly all actives have a fitted effect of over 60% in size
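HEK 293 seeded at 250 cells/well receive compound via pintool. After 48 or 72 hr at 37 degree Celsius, 5% CO2 and 95% humidity, CellTiter-Glo is dispensed and luminescence read following 10 min at room temperature.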
hNpr1 antagonist = antagonists of human natriuretic peptide receptor Npr1; P16066; HEK293 hNpr1 GloSensor cGMP, ANP-stimulated luminescence; Potency, µM (highest dose often 46.3 µM), for the others: top-dose activity change, negative = inhibition, most hits filed as inhibitors; 1.6% of 76,000 active; AID 1347048; calls by dose curve; also: nearly all actives have a fitted effect of over 60% in size
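Compound pre-incubated 30 min at room temperature on GloSensor-loaded HEK293 cells stably carrying hNpr1 and the pGS-40F cGMP biosensor. Stimulation uses hNppA at 0.1 nM final; luminescence is taken at baseline and 20 min post-agonist.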
FLuc inh = inhibitors of firefly (Photinus pyralis) luciferase; Potency, µM (series often up to 115 µM), actives largely listed as inhibitors; 2.5% of 76,000 active; purified P. pyralis luciferase, luminescence, biochemical; also: nearly all actives have a fitted effect of over 65% in size
Target sequence (P08659 whole entry, looked up): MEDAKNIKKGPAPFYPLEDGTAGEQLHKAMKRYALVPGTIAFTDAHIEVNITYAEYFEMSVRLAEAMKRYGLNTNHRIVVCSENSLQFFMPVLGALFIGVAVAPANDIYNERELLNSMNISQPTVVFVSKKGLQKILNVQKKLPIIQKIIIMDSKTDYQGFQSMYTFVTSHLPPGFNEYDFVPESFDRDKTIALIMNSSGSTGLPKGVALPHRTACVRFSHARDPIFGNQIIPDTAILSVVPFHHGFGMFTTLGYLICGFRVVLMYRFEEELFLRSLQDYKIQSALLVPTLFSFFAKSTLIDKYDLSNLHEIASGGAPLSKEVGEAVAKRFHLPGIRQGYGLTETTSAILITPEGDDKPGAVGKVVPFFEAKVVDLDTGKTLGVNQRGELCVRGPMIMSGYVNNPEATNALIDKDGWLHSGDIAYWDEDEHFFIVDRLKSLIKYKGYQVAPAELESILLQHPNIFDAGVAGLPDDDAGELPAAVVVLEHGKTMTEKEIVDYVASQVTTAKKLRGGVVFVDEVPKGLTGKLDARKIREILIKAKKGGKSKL
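Cell-free enzyme assay, 10nM P. pyralis luciferase, luciferin and ATP each at 10uM. Inhibition profiled over a 6-point titration, read as luminescence.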
* = called active by the depositor; i = inactive; ? = inconclusive; nt = no result given; [ ] = another dose, or the depositor's remark. Unless noted, calls follow the shape of the dose curve; as a rule, active = well fitted curve in the direction sought with a large enough effect; inconclusive = small, poorly fitted or top-dose-only effect, or another doubt; inactive = no such curve, though single readings can be large; an effect the other way counts as inactive or inconclusive. % is scaled to controls: 0 for no effect and ±100 for the full control effect; potency is read from the fitted curve at half-maximal effect.

SMILES | NIH3T3 tox | HEK293 tox | hNpr1 antagonist | FLuc inh
COC[C@H]1CCCN1C[C@H]1CN2CC[C@H]1C[C@@H]2CNC(=O)c1ccc(N(C)C)cc1 | 71µM* | ? | 0%[70.6 µM] | i
Cc1ccccc1-c1ccc2n(c1=O)C[C@H]1C[C@@H]2CN(C(=O)Nc2ccccc2)C1 | -6%[174 µM] | i | -1%[70.6 µM] | i
Cc1nc(-c2ccco2)cc([C@H]2CN3CC[C@H]2C[C@@H]3CNC(=O)c2cccs2)n1 | -25%[138 µM] | -29%[172 µM] | -1%[70.6 µM] | i
COc1cc2c(cc1Oc1ccccc1)NC(=O)C21CCN(Cc2ccccn2)CC1 | ? | 56µM* | -17%[70.6 µM] | i
Cc1nc(-c2ccccc2)cc([C@H]2CN3CC[C@H]2C[C@@H]3CN(Cc2ccco2)Cc2ccco2)n1 | 22µM* | ? | -16% | i
Cn1nc(-c2ccc3ccccc3c2)cc1[C@H]1CN2CC[C@H]1C[C@@H]2CNC(=O)COc1ccccc1 | 28µM* | 25µM* | 3% | i
O=C(c1ccccc1)N1C[C@@H]2C[C@H](C1)c1c(-c3cncnc3)ccc(=O)n1C2 | 3%[174 µM] | 2%[172 µM] | 0%[70.6 µM] | i
COc1ccc(CNC[C@H]2C[C@@H]3CCN2C[C@@H]3c2cc(-c3ccc4ccccc4c3)nn2C)cc1 | 25µM* | ? | 0% | i
O=C(CCc1ccccc1)N1[C@H]2CC[C@@H]1c1cnc(-c3ccc(F)cc3)nc1C2 | ? | ? | ? | i
C=C[C@H]1CN2CC[C@H]1C[C@@H]2CNC(=O)Nc1cccc(SC)c1 | ? | ? | -2%[70.6 µM] | i
COc1cc2c(cc1Oc1ccccc1)NC(=O)C21CCN(C(=O)c2cccc(O)c2)CC1 | ? | 45µM* | -17% | i
CC(C)CN1Cc2ccccc2-n2ccnc2C12CCN(C(=O)c1cccs1)CC2 | ? | 45µM* | -19% | i
COCC(=O)NC[C@H]1C[C@@H]2CCN1C[C@@H]2c1cc(-c2ccccc2)nc(C)n1 | ? | -28%[172 µM] | 3%[70.6 µM] | i
CC(C)(C)c1ccc(NC(=O)OC[C@H]2C[C@@H]3CCN2C[C@@H]3c2cc(C3CCCC3)nc(-c3ccncc3)n2)cc1 | 20µM* | 20µM* | 5% | ?
CN(CCc1ccccn1)C[C@H]1CN2CC[C@H]1C[C@@H]2CNS(=O)(=O)c1ccccc1 | -27%[174 µM] | -10%[172 µM] | -2%[70.6 µM] | i
N#Cc1cccc(NC(=O)NC[C@H]2C[C@@H]3CCN2C[C@@H]3CN2CCN(c3ccccc3)CC2)c1 | 22µM* | ? | -16% | i
Cc1nc(-c2cccs2)cc([C@H]2CN3CC[C@H]2C[C@@H]3CNC(=O)Nc2cccc(C(F)(F)F)c2)n1 | 25µM* | 25µM* | 4% | i
CC1=NOC2(CCN(Cc3ccccc3)C2)C1 (stereo not given) | -7%[174 µM] | i | 7%[70.6 µM] | i
O=C1Nc2ccccc2CC12CCCN2Cc1ccccn1 (stereo not given) | -12% | -6% | nt | nt
Cc1cc(CN2CCC3CC(=O)NCCC3C2)cc(C)n1 (stereo not given) | 4%[138 µM] | 3%[172 µM] | nt | nt
Cc1ccc(C(=O)NC[C@H]2C[C@@H]3CCN2C[C@@H]3c2cc(-c3ccccc3Br)nc(C)n2)cc1 | ? | ? | -5% | i
O=C(O)C1=NOC2CN(Cc3cncs3)CC12 (stereo not given) | i | 4%[172 µM] | nt | nt
COc1ccc(NC(=O)N2[C@H]3CC[C@@H]2c2cnc(C)nc2C3)c(C)c1 | -5% | i | 2% | i
COc1ccc(-c2cc([C@H]3CN4CC[C@H]3C[C@@H]4CNC(=O)c3ccc4c(c3)OCO4)n(C)n2)cc1 | ? | ? | 7% | i
Cc1nc(-c2ccccc2Br)cc([C@H]2CN3CC[C@H]2C[C@@H]3CNC(=O)c2cccs2)n1 | ? | 79µM* | -7% | i
SMILES | NIH3T3 tox | HEK293 tox | hNpr1 antagonist | FLuc inh
Cc1nc(-c2ccccc2)cc([C@H]2CN3CC[C@H]2C[C@@H]3CNS(=O)(=O)Cc2ccccc2)n1 | 79µM* | 79µM* | -1% | i
COC[C@H]1C[C@@H](NC2CCOCC2)[C@H](O)[C@@H]1O | i | i | 2%[70.6 µM] | i
COc1cc2c(cc1Oc1ccccc1)NC(=O)C21CCN(c2ncc(F)cn2)CC1 | ? | 89µM* | -17%[70.6 µM] | i
CCOC(=O)[C@H]1CN(C(=O)c2ccno2)[C@]2(C)C(=O)N(CC3CC3)c3ccccc3[C@H]12 | -31%[46.1 µM] | ? | nt | nt
COc1cc2c(cc1OC1CCCC1)NC(=O)C21CCN(C(=O)Cc2ccccc2)CC1 | 89µM* | 79µM* | ? | i
Cn1nc(-c2ccc3ccccc3c2)cc1[C@H]1CN2CC[C@H]1C[C@@H]2CNS(=O)(=O)c1cccs1 | 20µM* | ? | -4% | ?
COc1cc2c(cc1OCc1ccccc1)NC(=O)C21CCN(C(C)=O)CC1 | 40µM* | ? | -3%[70.6 µM] | ?
CCn1ccc(C(=O)N2CCC3(CC2)c2nccn2-c2ccccc2CN3CC(C)C)n1 | ? | 45µM* | 4% | i
COc1ccc(C(=O)NC[C@H]2C[C@@H]3CCN2C[C@@H]3c2cc(-c3cccs3)nn2C)cc1 | ? | ? | -3% | i
Cc1noc(-c2ccc(N3CC4CC(C3)c3cccc(=O)n3C4)nc2)n1 (stereo not given) | -2% | -13% | -7% | ?
O=C(c1ccc(C(F)(F)F)cc1)N1CCC(C(=O)O)(c2ccccc2)CC1 | i | i | nt | nt
CC[C@H]1CN2CC[C@H]1C[C@@H]2CNC(=O)Nc1ccc(C(C)(C)C)cc1 | ? | 71µM* | -3%[70.6 µM] | i
COc1cc2c(cc1OCc1ccncc1)NC(=O)C21CCN(C(C)=O)CC1 | ? | -29%[172 µM] | -4%[70.6 µM] | i
Cc1nc(-c2ccc(N(C)C)cc2)cc([C@H]2CN3CC[C@H]2C[C@@H]3CNC(=O)C2CC2)n1 | 100µM* | 71µM* | -2%[70.6 µM] | i
COc1cccc(-c2cnc3[nH]cc(CC(=O)N4CCN(C)CC4)c3c2)c1 | ? | ? | -19%[70.6 µM] | 20µM*
Cc1ccc(C(=O)NC[C@H]2C[C@@H]3CCN2C[C@@H]3c2cc(-c3cccs3)nc(C)n2)cc1 | 28µM* | ? | -20%[70.6 µM] | i
CCOCC(=O)N1CCC2(CC1)c1nccn1-c1ccccc1CN2CC(C)C | i | ? | -4% | i
CO[C@@H]1CNC2Cc3c(oc4ccccc34)C1C2 (stereo not given in full) | -20% | ? | nt | nt
Cn1nc(-c2cccs2)cc1[C@H]1CN2CC[C@H]1C[C@@H]2COC(=O)Nc1cccc(C(F)(F)F)c1 | -3% | 0% | 1% | i
Cc1nc(-c2cccs2)cc([C@H]2CN3CC[C@H]2C[C@@H]3COC(=O)NC2CCCCC2)n1 | 45µM* | 45µM* | 2% | i
